Results: PubChem BioAssay (NCI)
The panel holds about 83,000 compounds, 20% with a hit somewhere; the sample as a whole holds those more often.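 A percent growth of 40 corresponds to 60% growth inhibition; 0 means no net growth; -100 means all cells died. Active threshold: below 10.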 A number with no mark means an inactive call. Activity calls are given as the source filed them.

test system: TK-10 renal; experiment: NCI-60 one-dose screen, 48 h (100 = growth as untreated, 0 = no growth, -100 = all killed); details: 10 µM unless noted

SMILES | growth
COc1ccc(C/C(=C(\C)c2ccc(OCCN3CCCC3)cc2)c2ccc(OCCN3CCCC3)cc2)cc1 | 87.3%
CCOC(=O)Oc1c(OC)cc(C(=O)c2ccc(OC)c(O)c2OC)cc1OC | 43%
CCCCOc1ccc(/C(C)=N/Nc2cc(C)nc3ccc(Br)cc23)cc1 | 112%
O=[N+]([O-])c1cc(Br)c2cccc3c2c1CC3 | 110%
CC(Oc1ccc(C(=O)O)cc1C(F)(F)F)c1ccc(Oc2ccccc2)cn1 (stereo not drawn) | 99.5%
CCN1CCN(CCNc2nccc(-c3c(-c4cccc(OC)c4)nc4occn34)n2)S1(=O)=O | 128%
Cn1c2ccccc2c2c3c(c4c5ccccc5n(C)c4c21)C(=O)OC3 | 135%
COc1cc2c(cc1OC)C(=O)/C(=C/c1cc(C)c(O)c(C)c1)S2 | 66%
O=C(/C=C/c1ccc(F)cc1)c1ccc(NC(=O)N2CCN(c3cc4c(cc3F)c(=O)c(C(=O)O)cn4C3CC3)CC2)cc1 | 92.5%
O=C1c2ccc3c4c(ccc(c24)C(=O)N1CCCNCc1ccccc1Cl)C(=O)N(CCCNCc1ccccc1Cl)C3=O | -54.9% (active)
Cc1cccc(NC(=O)Nc2ccc(-n3cnc4cc(-c5ccc(O)cc5)ccc43)cc2)c1 | 21.8%
c1ccc(-c2cn3c(ccc4ccccc43)n2)cc1 | 89.5%
COc1cc2oc(-c3cccc(C(=O)Nc4ccccc4)c3)cc(=O)c2c(O)c1OC | 60.8%
Cc1ccc(/C=N/NC(=O)CSc2nc3ccccc3c(=O)n2Cc2ccc(S(N)(=O)=O)cc2)cc1 | 106%
C#CCNC(=O)c1cccc2c1cc(C)n2-c1nc2c(c(NCc3ccccc3)n1)CCCC2 | -15% (active)
COc1ccccc1NC(=O)C1CC(c2ccc(F)cc2)=NO1 (stereo not drawn) | 105%
O=C1Nc2cc(-c3ccc(NC(=O)c4ccccc4)cc3)ccc2/C1=C/c1ccc[nH]1 | 113%
C=CC(=O)N[C@@H](/C=C/C(=O)OCC)Cc1ccc(-c2cc(Cl)cc(Cl)c2)cc1 | 6.04% (active)
Cc1ccc(NC(=O)c2cc(-c3nc4ccccc4s3)c(=O)n(NS(=O)(=O)c3ccc(Cl)cc3)c2N)cc1 | 136%

SMILES | growth
O=C1Nc2cc(-c3ccc(NC(=O)C4CC4)cc3)ccc2/C1=C/c1ccc[nH]1 | 115%
O=S(=O)(NCCNc1nccc(-c2c(-c3cccc(F)c3)nc3sccn23)n1)c1ccccc1 | 59.5%
O=C(NCCNc1nccc(-c2c(-c3cccc(F)c3)nc3sccn23)n1)c1ccc(Cl)cc1 | 75.4%
COc1cc2oc(-c3cccc(C(=O)Nc4ccc(Cl)cc4)c3)cc(=O)c2c(O)c1OC | 75.5%
O=C1OC(Cc2ccccc2)C1c1ccccc1 (stereo not drawn) | 89.4%
CC(=O)Nc1ccc(-n2cnc3cc(-c4ccc(OCCN5CCCCC5)cc4)ccc32)cc1 | 146%
O=C(N/N=C/c1ccc(Oc2ccccc2)cc1)c1cnn2c1NC(c1ccccc1)C2 (stereo not drawn) | 66.8%
CCN(CC)CC[n+]1cc2cc(OC)c(OC)cc2c2ccc3cc4c(cc3c21)OCO4 | 12.2%
O=Cc1cc2ccccc2nc1Oc1ccc(C(F)(F)F)cc1 | 98%
Cc1cc2nc3c4cc(C=O)ccc4n(CCN(C)C)c3nc2cc1C | 23.2%
N#Cc1cccc(-c2ccc3c(c2)NC(=O)/C3=C\c2ccc[nH]2)c1 | 32.3%
CCc1c(Cl)nc(N)nc1Nc1ccc(C)c(C)c1 | 103%
COc1cc(NC(C)CCCNC(=O)CCC(=O)NCCCNCCCCCCCCCCNCCCNC(=O)CCC(=O)NCCCC(C)Nc2cc(OC)cc3cccnc23)c2ncccc2c1 (stereo not drawn) | 100% [8 µM]
Cc1ccccc1NS(=O)(=O)c1cccc(C(=O)Nc2ccc(Br)cc2)c1 | 55.9% [25 µM]
COc1cc(/C=C\C(=O)O)ccc1OCc1ccccc1 | 101%
CCCCCCCCOc1ccc(/C=N/Nc2cc(C)nc3ccc(Br)cc23)cc1 | 90.3%
S=c1cc(S)c2cc(Br)ccc2[nH]1 | 125%
CCOC(=O)CSc1nc2ccccc2c(=O)n1Cc1ccc(S(N)(=O)=O)cc1 | 98.7%
C=C1C(=O)O[C@H]2[C@H]1CC/C(COC(=O)NCc1c[nH]c3ccc(Cl)cc13)=C\CC[C@@]1(C)O[C@@H]21 | -53.9% (active)
